Compounds without any hit were thinned out: in the full panel of roughly 79,000, 15% have a hit. Activity calls are given as the source filed them. No stated cut-off is given here; in the data, active means growth inhibition above about 70%; inactive means the rest.
Columns and labels:
[1] = NCI Yeast Anticancer Drug Screen. Data for the rad52 strain (AID 147);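 further: 0% = growth of vehicle-treated control cultures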; settings: S. cerevisiae rad52 mutant growth inhibition, stronger effect = higher value
In short: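 Compounds are applied to a genetically defined yeast strain lacking normal DNA damage repair, and inhibition of growth is expressed relative to cultures given vehicle only.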

[2] = NCI Yeast Anticancer Drug Screen. Data for the wt1 strain (AID 149);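 further: 0% = growth of vehicle-treated wt1 cultures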; settings: S. cerevisiae wt1 strain (SPY 50644) growth inhibition, stronger effect = higher value
In short: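 Yeast wt1 strain exposed to compounds; growth inhibition measured relative to vehicle-treated controls.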

[3] = NCI Yeast Anticancer Drug Screen. Data for the rad50EPP+ strain (AID 151);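 further: 0% = growth of vehicle-treated control cultures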; settings: S. cerevisiae rad50 mutant strain, stronger effect = higher value
In short: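 Compounds were applied to the rad50EPP+ yeast strain, which bears a defined DNA repair alteration, and growth inhibition was determined relative to vehicle-treated cultures.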

[4] = NCI Yeast Anticancer Drug Screen. Data for the mgt1 strain (AID 153); settings: S. cerevisiae mgt1 mutant growth inhibition, stronger effect = higher value
In short: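 Strain: mgt1 yeast, one of a set carrying defined DNA damage repair or cell cycle control alterations. Compound-treated growth compared with vehicle.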

[5] = NCI Yeast Anticancer Drug Screen. Data for the rad50 strain (AID 155);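 further: 0% = growth of vehicle-only cultures of the same strain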; settings: S. cerevisiae rad50 strain growth inhibition, stronger effect = higher value
In short: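 Yeast carrying a defined DNA repair defect were exposed to test compounds, and growth was compared with vehicle-treated controls to give percent inhibition.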

[6] = NCI Yeast Anticancer Drug Screen. Data for the mec2-1 strain (AID 157); settings: S. cerevisiae mec2-1 strain, stronger effect = higher value
In short: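 Strain: mec2-1 (DNA repair/cell cycle alteration). Compound exposure, then growth measured; inhibition expressed relative to vehicle.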

[7] = NCI Yeast Anticancer Drug Screen. Data for the rad14 strain (AID 159);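 further: 0% = growth of vehicle-treated control cultures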; settings: S. cerevisiae rad14 strain growth inhibition, stronger effect = higher value
In short: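 Yeast cells carrying a defined DNA-repair defect were exposed to compounds, and growth inhibition was calculated relative to vehicle-treated control cultures.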

[8] = NCI Yeast Anticancer Drug Screen. Data for the sgs1 mgt1 strain (AID 161);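 further: 0% = growth of cultures given vehicle only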; settings: S. cerevisiae sgs1 mgt1 strain, stronger effect = higher value
In short: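 Genetically altered yeast, compound exposure, growth inhibition relative to vehicle.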

[9] = NCI Yeast Anticancer Drug Screen. Data for the CLN2oe strain (AID 163);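 further: 0% = growth of vehicle-only control cultures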; settings: S. cerevisiae CLN2oe strain, stronger effect = higher value
In short: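 Growth of a genetically modified yeast strain is measured after compound exposure and compared with cultures given vehicle alone.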

[10] = NCI Yeast Anticancer Drug Screen. Data for the cln2 rad14 strain (AID 165);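 further: 0% = growth equal to vehicle treated cultures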; settings: S. cerevisiae cln2 rad14 strain, stronger effect = higher value
In short: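 Compounds are applied to the cln2 rad14 yeast strain, and growth is then compared with that of vehicle-treated cultures to give inhibition.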

[11] = NCI Yeast Anticancer Drug Screen. Data for the bub3 strain (AID 167); settings: S. cerevisiae bub3 mutant strain, stronger effect = higher value
In short: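 Compounds were applied to a genetically altered yeast strain carrying a cell-cycle control defect. Growth inhibition was scored against vehicle-treated controls.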

[12] = NCI Yeast Anticancer Drug Screen. Data for the wt2 strain (AID 169);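 further: 0% = growth of vehicle-treated yeast cultures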; settings: S. cerevisiae wt2 strain growth inhibition, stronger effect = higher value
In short: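 This strain belongs to a panel of yeast strains with defined genetic alterations in DNA damage repair or cell cycle control. Compounds are applied, and growth inhibition is measured against vehicle-treated cultures.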

[13] = NCI Yeast Anticancer Drug Screen. Data for the mlh1 strain (AID 171);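 further: 0% = growth of vehicle-treated control cultures of the same strain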; settings: S. cerevisiae mlh1 strain growth inhibition, stronger effect = higher value
In short: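 Growth of the mutant yeast strain after compound exposure, expressed as inhibition relative to vehicle-only controls.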

[14] = NCI Yeast Anticancer Drug Screen. Data for the sgs1 strain (AID 173);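 further: 0% = growth of vehicle-only control cultures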; settings: S. cerevisiae sgs1 mutant, stronger effect = higher value
In short: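 Growth of a yeast strain bearing a defined genetic alteration is measured after compound treatment. Inhibition is expressed relative to vehicle-only controls.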

[15] = NCI Yeast Anticancer Drug Screen. Data for the mlh1 rad18 strain (AID 175); settings: S. cerevisiae mlh1 rad18 strain growth inhibition, stronger effect = higher value
In short: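 Read-out is yeast growth inhibition, calculated against vehicle-only controls. The compound was applied to a strain engineered with DNA damage repair alterations.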

[16] = NCI Yeast Anticancer Drug Screen. Data for the rad18 strain (AID 177); settings: S. cerevisiae rad18 mutant growth inhibition, stronger effect = higher value
In short: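 Growth of the mutant yeast strain after compound exposure, normalised to vehicle-only cultures.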

[17] = at 5.0 µM (retest, dose inferred, filed as 0.5)
[18] = at 50.0 µM (retest, dose inferred, filed as 5.0)

Measured: growth inhibition

CCC(=O)c1cccc2ccccc12
active: [3]; at 100.0 µM 86%
inactive: [1]; at 1.2 µM 1% | [1]; at 3.7 µM 2% | [1]; at 11.0 µM 1% | [1]; at 33.0 µM 2% | [1]; at 100.0 µM -1% | [2]; at 1.2 µM 0% | [2]; at 3.7 µM 1% | [2]; at 11.0 µM 3% | [2]; at 33.0 µM 0% | [2]; at 100.0 µM -4% | [3]; at 1.2 µM 6% | [3]; at 3.7 µM 11% | [3]; at 11.0 µM 27% | [3]; at 33.0 µM 48% | [4]; at 1.2 µM 1% | [4]; at 3.7 µM -1% | [4]; at 11.0 µM 0% | [4]; at 33.0 µM 15% | [4]; at 100.0 µM 3% | [5]; at 1.2 µM 0% | [5]; at 3.7 µM -1% | [5]; [17] -14% | [5]; at 11.0 µM 1% | [5]; at 33.0 µM 0% | [5]; [18] 2% | [5]; at 50.0 µM 14.7% | [5]; at 100.0 µM -3% | [6]; at 1.2 µM -2% | [6]; at 3.7 µM 0% | [6]; [17] 5% | [6]; at 11.0 µM -2% | [6]; at 33.0 µM -1% | [6]; [18] 4% | [6]; at 50.0 µM 19.2% | [6]; at 100.0 µM -1% | [7]; at 1.2 µM -1% | [7]; at 3.7 µM -2% | [7]; at 11.0 µM -1% | [7]; at 33.0 µM -1% | [7]; at 100.0 µM 4% | [8]; [17] -4% | [8]; [18] 52% | [8]; at 50.0 µM 20% | [9]; at 1.2 µM -7% | [9]; at 3.7 µM 2% | [9]; at 11.0 µM -6% | [9]; at 33.0 µM -13% | [9]; at 100.0 µM -11% | [10]; [17] 12% | [10]; [18] 18% | [10]; at 50.0 µM 46.5% | [11]; at 1.2 µM -6% | [11]; at 3.7 µM -6% | [11]; [17] 11% | [11]; at 11.0 µM -6% | [11]; at 33.0 µM -8% | [11]; [18] 23% | [11]; at 50.0 µM -4.8% | [11]; at 100.0 µM 4% | [12]; at 1.2 µM 1% | [12]; at 3.7 µM 2% | [12]; at 11.0 µM 3% | [12]; at 33.0 µM 1% | [12]; at 100.0 µM 1% | [13]; at 1.2 µM 3% | [13]; at 3.7 µM 2% | [13]; at 11.0 µM 2% | [13]; at 33.0 µM 1% | [13]; at 100.0 µM 4% | [14]; at 1.2 µM 1% | [14]; at 3.7 µM 3% | [14]; at 11.0 µM 4% | [14]; at 33.0 µM 3% | [14]; at 100.0 µM 14% | [15]; [17] 7% | [15]; [18] 28% | [15]; at 50.0 µM -14.7% | [16]; at 1.2 µM 1% | [16]; at 3.7 µM -1% | [16]; at 11.0 µM -14% | [16]; at 33.0 µM 0% | [16]; at 100.0 µM -2%

Cc1ccc(C2C(Cl)C(=O)N2n2cnc3ccccc3c2=O)cc1 (stereo unspecified)
active: [11]; [18] 84%
inactive: [1]; at 1.2 µM 6% | [1]; at 3.7 µM 11% | [1]; at 11.0 µM 8% | [1]; at 33.0 µM 9% | [1]; at 100.0 µM -8% | [2]; at 1.2 µM 8% | [2]; at 3.7 µM 14% | [2]; at 11.0 µM 19% | [2]; at 33.0 µM 6% | [2]; at 100.0 µM 6% | [3]; at 1.2 µM -13% | [3]; at 3.7 µM -6% | [3]; at 11.0 µM -3% | [3]; at 33.0 µM 34% | [3]; at 100.0 µM 51% | [4]; at 1.2 µM -15% | [4]; at 3.7 µM -11% | [4]; at 11.0 µM -23% | [4]; at 33.0 µM -19% | [4]; at 100.0 µM -27% | [5]; at 1.2 µM -2% | [5]; at 3.7 µM 0% | [5]; [17] 14% | [5]; at 11.0 µM -6% | [5]; at 33.0 µM -6% | [5]; [18] -4% | [5]; at 50.0 µM -15.2% | [5]; at 100.0 µM -20% | [6]; at 1.2 µM -6% | [6]; at 3.7 µM -12% | [6]; [17] -16% | [6]; at 11.0 µM -10% | [6]; at 33.0 µM -11% | [6]; [18] 10% | [6]; at 50.0 µM 12.5% | [6]; at 100.0 µM -15% | [7]; at 1.2 µM -15% | [7]; at 3.7 µM -19% | [7]; at 11.0 µM -9% | [7]; at 33.0 µM -12% | [7]; at 100.0 µM -4% | [8]; [17] -4% | [8]; [18] 20% | [8]; at 50.0 µM -0.75% | [9]; at 1.2 µM -23% | [9]; at 3.7 µM -43% | [9]; at 11.0 µM -18% | [9]; at 33.0 µM -54% | [9]; at 100.0 µM -20% | [10]; [17] 4% | [10]; [18] 28% | [10]; at 50.0 µM 6.4% | [11]; at 1.2 µM -10% | [11]; at 3.7 µM -7% | [11]; [17] 33% | [11]; at 11.0 µM 3% | [11]; at 33.0 µM 46% | [11]; at 50.0 µM 68.6% | [11]; at 100.0 µM 62% | [12]; at 1.2 µM -15% | [12]; at 3.7 µM -19% | [12]; at 11.0 µM -18% | [12]; at 33.0 µM -23% | [12]; at 100.0 µM -8% | [13]; at 1.2 µM -39% | [13]; at 3.7 µM -39% | [13]; at 11.0 µM -41% | [13]; at 33.0 µM -34% | [13]; at 100.0 µM -4% | [14]; at 1.2 µM 11% | [14]; at 3.7 µM 17% | [14]; at 11.0 µM 11% | [14]; at 33.0 µM 22% | [14]; at 100.0 µM 30% | [15]; [17] -9% | [15]; [18] 6% | [15]; at 50.0 µM -11.2% | [16]; at 1.2 µM -1% | [16]; at 3.7 µM 6% | [16]; at 11.0 µM -1% | [16]; at 33.0 µM -7% | [16]; at 100.0 µM -5%

— PubChem BioAssay (NCI)
